Results published in PubChem BioAssay AID1159580 (chemical genetic matrix, 2015).
Out of some 5,500 compounds screened, about 2,000 (36%) were called active. Not shown: some 18% with an inconclusive outcome. This is one part of the list. Unmarked numbers belong to inactive results. Cut-off read from the data, not from the text of the source: active = normalized growth mostly below about 0.91 (no sharp cut-off); inconclusive = no clear call, values can overlap the other calls; inactive = mostly above about 0.92.

Assay: chemical genetic growth profiling, strain panel (AID 1159580);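 note: tested at 20 µM; growth read once vehicle control cultures reached saturation at 30 °C; 1 = growth at the plate median or of vehicle wells; lower values mean less growth of the strain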
Details: growth OD
[1] = S. cerevisiae deletion strains, locus YDL101C, strain DUN1, active compounds read low
[2] = S. cerevisiae deletion strains, locus YHR030C, strain SLT2, active compounds read low

CC12NC(=O)NC1(C)NC(=O)N2 (configuration not stated)
normalized growth (S. cerevisiae deletion strains, locus YAL013W, strain DEP1, active compounds read low): 1.04
normalized growth (S. cerevisiae deletion strains, locus YBR229C, strain ROT2, active compounds read low): 1.01
normalized growth (S. cerevisiae deletion strains, locus YCL061C, strain MRC1, active compounds read low): 1
normalized growth [1]: 1.01
normalized growth (S. cerevisiae deletion strains, locus YDL134C, strain PPH21, active compounds read low): 1.02
normalized growth (S. cerevisiae deletion strains, locus YDR150W, strain NUM1, active compounds read low): 0.997
normalized growth (S. cerevisiae deletion strains, locus YEL061C, strain CIN8, active compounds read low): 1.03
normalized growth (S. cerevisiae deletion strains, locus YGR078C, strain PAC10, active compounds read low): 1.02
normalized growth (S. cerevisiae deletion strains, locus YGR229C, strain SMI1, active compounds read low): 1.01
normalized growth [2]: 1.07
normalized growth (S. cerevisiae deletion strains, locus YHR087W, strain rtc3, active compounds read low): 1.01
normalized growth (S. cerevisiae deletion strains, locus YJR043C, strain POL32, active compounds read low): 1.01
normalized growth (S. cerevisiae deletion strains, locus YJR075W, strain HOC1, active compounds read low): 1.02
normalized growth (S. cerevisiae deletion strains, locus YKL190W, strain CNB1, active compounds read low): 1.03
normalized growth (S. cerevisiae deletion strains, locus YLR039C, strain RIC1, active compounds read low): 1.06
normalized growth (S. cerevisiae deletion strains, locus YLR058C, strain SHM2 (second series), active compounds read low): 1.02
normalized growth (S. cerevisiae deletion strains, locus YLR085C, strain ARP6, active compounds read low): 1.05
normalized growth (S. cerevisiae deletion strains, locus YLR262C, strain YPT6, active compounds read low): 1.04
normalized growth (S. cerevisiae deletion strains, locus YML094W, strain GIM5, active compounds read low): 1.04
normalized growth (S. cerevisiae deletion strains, locus YMR219W, strain ESC1, active compounds read low): 1.01
normalized growth (S. cerevisiae deletion strains, locus YMR263W, strain SAP30, active compounds read low): 1.01
normalized growth (S. cerevisiae deletion strains, locus YMR307W, strain GAS1, active compounds read low): 1.11
normalized growth (S. cerevisiae deletion strains, locus YNL153C, strain GIM3, active compounds read low): 1
normalized growth (S. cerevisiae deletion strains, locus YNL298W, strain CLA4 (second series), active compounds read low): 1.05
normalized growth (S. cerevisiae deletion strains, locus YNL322C, strain KRE1, active compounds read low): 1.01
normalized growth (S. cerevisiae deletion strains, locus YNR030W, strain Alg12, active compounds read low): 1.02
normalized growth (S. cerevisiae deletion strains, locus YOL006C, strain TOP1, active compounds read low): 1.09
normalized growth (S. cerevisiae deletion strains, locus YPL055C, strain LGE1, active compounds read low): 1.04
normalized growth (S. cerevisiae deletion strains, locus YPL241C, strain CIN2, active compounds read low): 1.05
normalized growth (S. cerevisiae deletion strains, locus YPR135W, strain CTF4, active compounds read low): 1.02
normalized growth (S. cerevisiae strains, strain wild type, active compounds read low): 1.01

ClC1=C(C=Nc2ccc(Cl)cc2)CSc2ccc(Cl)cc21
normalized growth (S. cerevisiae deletion strains, locus YAR019C, strain CDC15, active compounds read low): 0.941
normalized growth (S. cerevisiae deletion strains, locus YBL105C, strain PKC1, active compounds read low): 0.926
normalized growth (S. cerevisiae deletion strains, locus YBR135W, strain CKS1, active compounds read low): 0.939
normalized growth (S. cerevisiae deletion strains, locus YBR136W, strain MEC1, active compounds read low): 0.926
normalized growth (S. cerevisiae deletion strains, locus YBR160W, strain CDC28, active compounds read low): 0.937
normalized growth (S. cerevisiae deletion strains, locus YDL017W, strain CDC7, active compounds read low): 0.933
normalized growth (S. cerevisiae deletion strains, locus YDL028C, strain MPS1, active compounds read low): 0.912
normalized growth [1]: 0.945
normalized growth (S. cerevisiae deletion strains, locus YDL108W, strain KIN28, active compounds read low): 0.923
normalized growth (S. cerevisiae deletion strains, locus YDL132W, strain cdc53, active compounds read low): 0.936
normalized growth (S. cerevisiae deletion strains, locus YDL214C, strain PRR2, active compounds read low): 0.896
normalized growth (S. cerevisiae deletion strains, locus YDR052C, strain DBF4, active compounds read low): 0.943
normalized growth (S. cerevisiae deletion strains, locus YDR054C, strain cdc34, active compounds read low): 0.919
normalized growth (S. cerevisiae deletion strains, locus YDR226W, strain ADK1, active compounds read low): 0.914
normalized growth (S. cerevisiae deletion strains, locus YDR477W, strain SNF1, active compounds read low): 0.879
normalized growth (S. cerevisiae deletion strains, locus YER123W, strain YCK3, active compounds read low): 0.83
normalized growth (S. cerevisiae deletion strains, locus YER133W, strain GLC7, active compounds read low): 0.891
normalized growth (S. cerevisiae deletion strains, locus YFL009W, strain cdc4, active compounds read low): 0.924
normalized growth (S. cerevisiae deletion strains, locus YFL029C, strain CAK1, active compounds read low): 0.928
normalized growth (S. cerevisiae deletion strains, locus YFR003C, strain YPI1, active compounds read low): 0.94
normalized growth (S. cerevisiae deletion strains, locus YFR019W, strain FAB1, active compounds read low): 0.909
normalized growth (S. cerevisiae deletion strains, locus YFR028C, strain CDC14, active compounds read low): 0.935
normalized growth (S. cerevisiae deletion strains, locus YGR040W, strain KSS1, active compounds read low): 0.866
normalized growth (S. cerevisiae deletion strains, locus YGR052W, strain FMP48, active compounds read low): 0.905
normalized growth (S. cerevisiae deletion strains, locus YGR092W, strain DBF2, active compounds read low): 0.796
normalized growth [2]: 0.74 (active)
normalized growth (S. cerevisiae deletion strains, locus YHR079C, strain IRE1, active compounds read low): 0.862
normalized growth (S. cerevisiae deletion strains, locus YHR082C, strain KSP1, active compounds read low): 0.816
normalized growth (S. cerevisiae deletion strains, locus YHR205W, strain SCH9, active compounds read low): 0.812
normalized growth (S. cerevisiae deletion strains, locus YIL147C, strain SLN1, active compounds read low): 0.926
normalized growth (S. cerevisiae deletion strains, locus YJL095W, strain BCK1, active compounds read low): 0.881
normalized growth (S. cerevisiae deletion strains, locus YJL128C, strain PBS2, active compounds read low): 0.903
normalized growth (S. cerevisiae deletion strains, locus YJL157C, strain FAR1, active compounds read low): 0.886
normalized growth (S. cerevisiae deletion strains, locus YJR016C, strain ILV3, active compounds read low): 0.936
normalized growth (S. cerevisiae deletion strains, locus YJR066W, strain TOR1 (second series), active compounds read low): 0.91
normalized growth (S. cerevisiae deletion strains, locus YJR066W, strain TOR1, active compounds read low): 0.815
normalized growth (S. cerevisiae deletion strains, locus YKL048C, strain ELM1, active compounds read low): 0.941
normalized growth (S. cerevisiae deletion strains, locus YKL067W, strain YNK1, active compounds read low): 0.902
normalized growth (S. cerevisiae deletion strains, locus YKL101W, strain HSL1, active compounds read low): 0.893
normalized growth (S. cerevisiae deletion strains, locus YKL193C, strain SDS22, active compounds read low): 0.932
normalized growth (S. cerevisiae deletion strains, locus YKL203C, strain TOR2, active compounds read low): 0.884
normalized growth (S. cerevisiae deletion strains, locus YLR113W, strain HOG1, active compounds read low): 0.808 (active)
normalized growth (S. cerevisiae deletion strains, locus YLR133W, strain CKI1, active compounds read low): 0.869
normalized growth (S. cerevisiae deletion strains, locus YLR403W, strain SFP1, active compounds read low): 0.836
normalized growth (S. cerevisiae deletion strains, locus YML070W, strain DAK1, active compounds read low): 0.89
normalized growth (S. cerevisiae deletion strains, locus YMR001C, strain CDC5, active compounds read low): 0.927
normalized growth (S. cerevisiae deletion strains, locus YMR205C, strain PFK2 (second series), active compounds read low): 0.904
normalized growth (S. cerevisiae deletion strains, locus YMR277W, strain FCP1, active compounds read low): 0.933
normalized growth (S. cerevisiae deletion strains, locus YNL006W, strain LST8, active compounds read low): 0.928
normalized growth (S. cerevisiae deletion strains, locus YNL020C, strain ARK1, active compounds read low): 0.883
normalized growth (S. cerevisiae deletion strains, locus YNL161W, strain CBK1, active compounds read low): 0.929
normalized growth (S. cerevisiae deletion strains, locus YNL183C, strain NPR1, active compounds read low): 0.841
normalized growth (S. cerevisiae deletion strains, locus YNL207W, strain RIO2, active compounds read low): 0.926
normalized growth (S. cerevisiae deletion strains, locus YNL222W, strain SSU72, active compounds read low): 0.947
normalized growth (S. cerevisiae deletion strains, locus YNL307C, strain MCK1 (second series), active compounds read low): 0.861
normalized growth (S. cerevisiae deletion strains, locus YOL078W, strain AVO1, active compounds read low): 0.937
normalized growth (S. cerevisiae deletion strains, locus YOL136C, strain PFK27, active compounds read low): 0.886
normalized growth (S. cerevisiae deletion strains, locus YOR061W, strain CKA2, active compounds read low): 0.843
normalized growth (S. cerevisiae deletion strains, locus YOR119C, strain RIO1, active compounds read low): 0.848
normalized growth (S. cerevisiae deletion strains, locus YOR231W, strain MKK1, active compounds read low): 0.924
normalized growth (S. cerevisiae deletion strains, locus YOR329C, strain SCD5, active compounds read low): 0.93
normalized growth (S. cerevisiae deletion strains, locus YPL031C, strain PHO85, active compounds read low): 0.87
normalized growth (S. cerevisiae deletion strains, locus YPL153C, strain RAD53, active compounds read low): 0.904
normalized growth (S. cerevisiae deletion strains, locus YPL204W, strain HRR25, active compounds read low): 0.893
normalized growth (S. cerevisiae deletion strains, locus YPL209C, strain IPL1, active compounds read low): 0.932
normalized growth (S. cerevisiae deletion strains, locus YPL256C, strain CLN2, active compounds read low): 0.843 (active)
normalized growth (S. cerevisiae deletion strains, locus YPR025C, strain CCL1, active compounds read low): 0.935
normalized growth (S. cerevisiae deletion strains, locus YPR106W, strain ISR1, active compounds read low): 0.922
normalized growth (S. cerevisiae deletion strains, locus YPR111W, strain DBF20, active compounds read low): 0.923
normalized growth (S. cerevisiae deletion strains, strain NNK1, active compounds read low): 0.923
normalized growth (S. cerevisiae deletion strains, strain TSCII, active compounds read low): 0.93
